Test results taken from PubChem BioAssay.
Calls of active or inactive are those of the source.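 How the source made its calls: active means GFP response above 150% of the DMSO level; inconclusive means fewer than 70 events counted for a yeast strain; inactive means the rest.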

Experiment: yeast AGP1-GFP fluorescence change, single-dose – cell-based, flow cytometry, S. cerevisiae, cherry picks, confirmation (AID 2273);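 further: median GFP channel fluorescence over the whole cell population gate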
Details: S. cerevisiae AGP1-GFP strain, 3 h, at 10 µM

GFP response, % of DMSO, active:
N#C/C(=C\c1ccccn1)c1nc2ccccc2s1 205%

GFP response, % of DMSO, inactive:
CCCCCCNC(=O)c1c(O)c2cccc3c2n(c1=O)CCC3 96.8%
Cc1ccc(N2CCN(C(=O)c3ccccc3)CC2)c(C)c1 94.3%
COc1ccccc1-c1noc(CCC(=O)Nc2cccc(C)c2)n1 90.8%
O=C(NC(=S)NNC(=O)c1ccc(Cl)cc1Cl)c1cccnc1 104%
CN1C(=O)c2cccc3c(Cl)ccc(c23)C1=O 92.4%
Cc1nc2c(-c3ccc(F)cc3)c(C)nn2c(N2CCOCC2)c1C 98.7%
CCOc1cc(-c2nc3cc(C)ccn3c2NCC2CCCO2)ccc1O (stereo not given) 97.9%
CCOC(=O)CS(=O)(=O)c1nc(-c2ccccc2)cc(C(F)(F)F)n1 110%
C[n+]1ccc(/C=C/c2c[nH]c3ccc(F)cc23)cc1 104%
COc1cc(NC(=O)c2ccc(F)cc2)ccc1NC(=O)c1cc2ccccc2o1 102%
O=C(NCc1cccnc1)c1cnc2n(c1=O)CCS2 102%
O=C(Nc1cc(Sc2ccccn2)cc([N+](=O)[O-])c1)c1cccc(F)c1 95.7%
O=C1CC(SCCO)C(=O)N1c1ccc(Oc2ccccc2)cc1 (stereo not given) 103%
Cc1cc(NCCN2CCOCC2)n2ncc(-c3ccccc3)c2n1 89.3%
O=C(Nc1cccc(O)c1)c1ccccc1 101%
Cc1nn(C)c(C(=O)Sc2cccc(Cl)c2)c1[N+](=O)[O-] 102%
COc1ccc(N2C(=O)C(Cl)=C(Nc3ccccc3O)C2=O)cc1 98.8%
COc1ccc(Br)cc1/C=C/C(=O)c1ccc(NC(C)=O)cc1 98.6%
CC(=O)N(\C=C/C=C/C=C1\Sc2ccccc2C1=O)c1ccccc1 112%
CS(=O)(=O)Nc1cccc(C2=NN(S(C)(=O)=O)C(c3ccc4c(c3)OCO4)C2)c1 (stereo not given) 99.5%
C/C(=N\NC(=O)c1cccc(Br)c1)c1ccccn1 97.3%
O=C(O)Cc1ccc2ccc3ccccc3c2c1 96.1%
Cc1ccc(S(=O)(=O)N(Cc2ccccc2)Cc2ccco2)cc1 97.8%
O=C1c2ccsc2SCCN1Cc1c(F)cccc1Cl 99%
CS/C(N)=N/N=C/c1ccc2c(c1)OCO2 102%
COc1ccc(C(=O)NNC(=S)NC(=O)/C=C/c2cccs2)cc1 121%
COCc1nnc(NC(=O)c2ccc(S(=O)(=O)N(C)C3CCCCC3)cc2)o1 97.8%
COC(=O)c1ccc(/C=N/OCC(=O)NCCc2ccc(OC)c(OC)c2)cc1 102%
CC(C)CC[n+]1ccccc1/C=C/c1ccc(N(C)C)cc1 107%
COc1cccc(NC(=O)/C=C/c2ccc([N+](=O)[O-])cc2)c1 95.7%
O=C(c1ccc(Cl)cc1)N1CCN(c2cccc3[nH]ccc23)CC1 91.9%
CCc1ccc(NC(=O)c2nc(S(=O)(=O)Cc3ccccc3)ncc2Cl)cc1 96%
c1ccc2oc(SCc3nc4ccccc4s3)nc2c1 95%
CCOC(=O)CSC1=NC(=O)/C(=C\c2ccc(Cl)cc2)S1 116%
COc1ccc(C2CC(c3ccccc3)=NN2S(=O)(=O)c2ccccc2)c(OC)c1 (stereo not given) 103%
FC(F)(F)c1cc(-c2cccs2)nc2cc(-c3cccs3)nn12 95.1%
CC1CN(c2nc3ccccn3c(=O)c2/C=C(\C#N)C(=O)N2CCOCC2)CC(C)O1 (stereo not given) 95%
Cc1ccc(CC2CC(=O)N(Cc3ccco3)C2=O)cc1 (stereo not given) 99.2%
Cc1ccc(-c2nnc(NC(=O)c3ccc([N+](=O)[O-])o3)o2)c(C)c1 92.3%

Experiment: TOR pathway CIT2 reporter hit retest – S. cerevisiae, GFP fusion, cherry picks, mother/daughter gates, confirmation (AID 2274)
Details: S. cerevisiae CIT2-GFP strain, flow cytometry, 3 h; at 10 µM; active compounds read high

GFP response, % of DMSO, active:
N#C/C(=C\c1ccccn1)c1nc2ccccc2s1 506%

GFP response, % of DMSO, inactive:
CCCCCCNC(=O)c1c(O)c2cccc3c2n(c1=O)CCC3 96.9%
Cc1ccc(N2CCN(C(=O)c3ccccc3)CC2)c(C)c1 107%
COc1ccccc1-c1noc(CCC(=O)Nc2cccc(C)c2)n1 95%
O=C(NC(=S)NNC(=O)c1ccc(Cl)cc1Cl)c1cccnc1 98.4%
CN1C(=O)c2cccc3c(Cl)ccc(c23)C1=O 97.3%
Cc1nc2c(-c3ccc(F)cc3)c(C)nn2c(N2CCOCC2)c1C 104%
CCOc1cc(-c2nc3cc(C)ccn3c2NCC2CCCO2)ccc1O (stereo not given) 104%
CCOC(=O)CS(=O)(=O)c1nc(-c2ccccc2)cc(C(F)(F)F)n1 110%
C[n+]1ccc(/C=C/c2c[nH]c3ccc(F)cc23)cc1 110%
COc1cc(NC(=O)c2ccc(F)cc2)ccc1NC(=O)c1cc2ccccc2o1 94.7%
O=C(NCc1cccnc1)c1cnc2n(c1=O)CCS2 98.6%
O=C(Nc1cc(Sc2ccccn2)cc([N+](=O)[O-])c1)c1cccc(F)c1 97.2%
O=C1CC(SCCO)C(=O)N1c1ccc(Oc2ccccc2)cc1 (stereo not given) 104%
Cc1cc(NCCN2CCOCC2)n2ncc(-c3ccccc3)c2n1 103%
O=C(Nc1cccc(O)c1)c1ccccc1 98.3%
Cc1nn(C)c(C(=O)Sc2cccc(Cl)c2)c1[N+](=O)[O-] 104%
COc1ccc(N2C(=O)C(Cl)=C(Nc3ccccc3O)C2=O)cc1 100%
COc1ccc(Br)cc1/C=C/C(=O)c1ccc(NC(C)=O)cc1 98.6%
CC(=O)N(\C=C/C=C/C=C1\Sc2ccccc2C1=O)c1ccccc1 131%
CS(=O)(=O)Nc1cccc(C2=NN(S(C)(=O)=O)C(c3ccc4c(c3)OCO4)C2)c1 (stereo not given) 103%
C/C(=N\NC(=O)c1cccc(Br)c1)c1ccccn1 108%
O=C(O)Cc1ccc2ccc3ccccc3c2c1 104%
Cc1ccc(S(=O)(=O)N(Cc2ccccc2)Cc2ccco2)cc1 106%
O=C1c2ccsc2SCCN1Cc1c(F)cccc1Cl 98.8%
CS/C(N)=N/N=C/c1ccc2c(c1)OCO2 103%
COc1ccc(C(=O)NNC(=S)NC(=O)/C=C/c2cccs2)cc1 108%
COCc1nnc(NC(=O)c2ccc(S(=O)(=O)N(C)C3CCCCC3)cc2)o1 103%
COC(=O)c1ccc(/C=N/OCC(=O)NCCc2ccc(OC)c(OC)c2)cc1 107%
CC(C)CC[n+]1ccccc1/C=C/c1ccc(N(C)C)cc1 115%
COc1cccc(NC(=O)/C=C/c2ccc([N+](=O)[O-])cc2)c1 88.6%
O=C(c1ccc(Cl)cc1)N1CCN(c2cccc3[nH]ccc23)CC1 96.9%
CCc1ccc(NC(=O)c2nc(S(=O)(=O)Cc3ccccc3)ncc2Cl)cc1 87.8%
c1ccc2oc(SCc3nc4ccccc4s3)nc2c1 99.7%
CCOC(=O)CSC1=NC(=O)/C(=C\c2ccc(Cl)cc2)S1 88.9%
COc1ccc(C2CC(c3ccccc3)=NN2S(=O)(=O)c2ccccc2)c(OC)c1 (stereo not given) 106%
FC(F)(F)c1cc(-c2cccs2)nc2cc(-c3cccs3)nn12 93%
CC1CN(c2nc3ccccn3c(=O)c2/C=C(\C#N)C(=O)N2CCOCC2)CC(C)O1 (stereo not given) 100%
Cc1ccc(CC2CC(=O)N(Cc3ccco3)C2=O)cc1 (stereo not given) 107%
Cc1ccc(-c2nnc(NC(=O)c3ccc([N+](=O)[O-])o3)o2)c(C)c1 95.8%
